According to PubChem BioAssay AID1345085 (National Center for Advancing Translational Sciences (NCATS), 2018):
Results filed as inconclusive are left out. Activity calls are given as the source filed them. The call rests on the fitted dose curve; in most records, active means well fitted cell-killing curve with a large enough effect; inconclusive means small, poorly fitted or top-dose-only effect, or effect the other way; inactive means no such curve, though single readings can be large or run the other way. *1 amine or outer side, *2 acyl side, *3 side chain or, on linkers, in order; H or OH if unused. Where a SMILES comes first, the peptide text is derived from it. Bridges are numbered along the chain shown (N, C = ends). Roman numbers before positions name the chains, in order. [ ]: non-standard residue; d: D form. Actinocin(9to1) = Cc1c2oc3c(C)ccc(C(=O)[*:1])c3nc-2c(C(=O)[*:2])c(N)c1=O; NMeV = CN[C@H](C(=O)O)C(C)C; Sar = CNCC(=O)O

What follows are compounds tested on C33A (assay: Confirmatory qHTS for gynecologic anti-cancer compounds from libraries of approved drugs and bioactive compounds). Details: gynecologic cancer cell panel viability, ATPlite luminescence, 48 h; series mostly up to 57.6 µM; activity change, negative = viability loss: at the top concentration.
Procedure, shortened: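 ATPlite luminescence read-out of cell viability; IC50 from 11-point 1:3 titrations, 57.5 uM to 0.977 nM, 48 h compound exposure at 37 C, 5% CO2. Cells seeded at 1,000/well 16 h before dosing.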
Further: nearly all actives have a fitted effect of over 55% in size.
On the % scale 0 is the no-effect control and ±100 the full control effect; potency means the concentration at half of the fitted maximal effect.

| SMILES | Potency | activity change, negative = viability loss |
| --- | --- | --- |
| CCC1C(=O)N(C)c2cnc(Nc3ccc(C(=O)NC4CCN(C)CC4)cc3OC)nc2N1C1CCCC1 (stereo unspecified) | 0.0544 µM (active) |  |
| Cc1cnc(Nc2ccc(CN3CCOCC3)cc2)nc1Nc1cccc(S(=O)(=O)NC(C)(C)C)c1 | 21.7 µM (active) |  |
| COc1cc2c(Nc3ccc(NC(=O)c4ccccc4)cc3)ncnc2cc1OCCCN1CCOCC1 | 27.3 µM (active) |  |
| Cc1cnc(Nc2ccc(F)cc2Cl)nc1-c1c[nH]c(C(=O)NC(CO)c2cccc(Cl)c2)c1 (stereo unspecified) |  | 4.56% (inactive) |
| CCC1C(=O)N(C)c2cnc(Nc3ccc(C(=O)NC4CCC(N5CCN(CC6CC6)CC5)CC4)cc3OC)nc2N1C(C)C (stereo unspecified) | 0.172 µM (active) |  |
| CCN(CC)CCNC(=O)c1c(C)[nH]c(/C=C2\C(=O)Nc3ccc(F)cc32)c1C | 22.4 µM (active) |  |
| O=C(O)C1(Cc2cccc(Nc3nccs3)n2)CCC(Oc2cccc(Cl)c2F)CC1 (stereo unspecified) |  | 3.54% (inactive) |
| CC(C)Nc1cc(-c2c[nH]c(C(=O)N[C@H](CO)c3cccc(Cl)c3)c2)c(Cl)cn1 |  | -12.1% (inactive) |
| CC(C)c1nn(-c2c(Cl)cccc2Cl)c2nc(Cc3ccc(OCCO)cc3)[nH]c(=O)c12 | 0.0968 µM (active) |  |
| CCOc1cc2ncc(C#N)c(Nc3ccc(F)c(Cl)c3)c2cc1NC(=O)/C=C/CN(C)C | 8.63 µM (active) |  |
| CN(Cc1cnc2nc(N)nc(N)c2n1)c1ccc(C(=O)N[C@@H](CCC(=O)O)C(=O)O)cc1 |  | 14.3% (inactive) |
| OCCNC1CCCc2c1[nH]c1ccc(-c3ccccc3)cc21 (stereo unspecified) | 17.2 µM (active) |  |
| Cc1cncc2cccc(S(=O)(=O)N3CCCN(C(=O)CN)C[C@@H]3C)c12 |  | 8.41% (inactive) |
| CC1=C(CO)C(=O)O[C@@H]([C@@H](C)[C@H]2CC[C@H]3[C@@H]4C[C@H]5O[C@]56[C@@H](O)C=CC(=O)[C@]6(C)[C@H]4CC[C@]23C)C1 | 2.11 µM (active) |  |
| COc1cc(N2CCC(N3CCN(C)CC3)CC2)ccc1Nc1ncc(Cl)c(Nc2ccccc2S(=O)(=O)C(C)C)n1 | 27.3 µM (active) |  |
| Cc1c2oc3c(C)ccc(C(=O)N[C@@H]4C(=O)N[C@H](C(C)C)C(=O)N5CCC[C@H]5C(=O)N(C)CC(=O)N(C)[C@@H](C(C)C)C(=O)O[C@@H]4C)c3nc-2c(C(=O)N[C@@H]2C(=O)N[C@H](C(C)C)C(=O)N3CCC[C@H]3C(=O)N(C)CC(=O)N(C)[C@@H](C(C)C)C(=O)O[C@@H]2C)c(N)c1=O (I: T[dV]P[Sar][NMeV] / II: T[dV]P[Sar][NMeV]; ester I:1-I:C, II:1-II:C; linker I:N-II:N via Actinocin(9to1)) | 0.385 µM (active) |  |

| SMILES | Potency | activity change, negative = viability loss |
| --- | --- | --- |
| CC(C)[C@@H](CS(=O)(=O)C(C)C)N1C(=O)[C@@](C)(CC(=O)O)C[C@H](c2cccc(Cl)c2)[C@H]1c1ccc(Cl)cc1 |  | 0.0552% (inactive) |
| Cc1cc(Nc2cc(N3CCN(C)CC3)nc(/C=C/c3ccccc3)n2)n[nH]1 | 21.7 µM (active) |  |
| CCCc1nn(C)c2c(=O)[nH]c(-c3cc(S(=O)(=O)N4CCN(C)CC4)ccc3OCC)nc12 |  | 15.6% (inactive) |
| CC(C)C[C@H](NC(=O)[C@H](Cc1ccccc1)NC(=O)c1cnccn1)B(O)O | 0.153 µM (active) |  |
| N#CC1(c2cccc(C(=O)Nc3cc(Oc4ccc5nc(NC(=O)C6CC6)sc5n4)ccc3F)c2Cl)CC1 |  | -24.7% (inactive) |
| CN1CCN(Cc2ccc(NC(=O)Nc3ccc(Oc4cc(NC(=O)C5CC5)ncn4)cc3)cc2C(F)(F)F)CC1 | 7.69 µM (active) |  |
| NC1(c2ccc(-c3nc4ccn5c(=O)[nH]nc5c4cc3-c3ccccc3)cc2)CCC1 |  | 11% (inactive) |
| O=C(c1ccc(F)c(F)c1Nc1ccc(I)cc1F)N1CC(O)([C@@H]2CCCCN2)C1 | 27.3 µM (active) |  |
| NC(=O)Nc1cc(-c2cccc(F)c2)sc1C(=O)NC1CCCNC1 (stereo unspecified) | 0.485 µM (active) |  |
| Cc1ccc(C(=O)N(CCCN)C(c2nc3cc(Cl)ccc3c(=O)n2Cc2ccccc2)C(C)C)cc1 (stereo unspecified) | 0.485 µM (active) |  |
| c1nc2nc(Nc3ccc(N4CCOCC4)cc3)nc(NC3CCCCC3)c2[nH]1 |  | -6.39% [at 19.5 µM] (inactive) |
| COc1cccc2c1C(=O)c1c(O)c3c(c(O)c1C2=O)C[C@@](O)(C(=O)CO)C[C@@H]3O[C@H]1C[C@H](N)[C@H](O[C@@H]2CCCCO2)[C@H](C)O1 | 2.43 µM (active) |  |
| COc1ccc(OC)c(-c2nnc3ccc(-c4ccc(OC)c(O[C@@H]5CCOC5)c4)nn23)c1 |  | -2.95% (inactive) |
| Oc1cn2c(n1)Nc1ccc(Cl)c(Cl)c1C2 |  | -2.44% [at 19.5 µM] (inactive) |
| NS(=O)(=O)OC[C@@H]1C[C@@H](n2ccc3c(N[C@H]4CCc5ccccc54)ncnc32)C[C@@H]1O | 4.85 µM (active) |  |
